# Assay results as given in paper PMC7862700, “An all-to-all approach to the identification of sequence-specific readers for epigenetic DNA modifications on cytosine”.
# What was measured:
# Test in all cases: DAPPL (digital affinity profiling via proximity ligation, sequencing); 10 mM Tris-HCl pH 7.5, 50 mM NaCl, 1 mM DTT, 4% glycerol, room temperature, 30 min; GST-TFs on glutathione beads, 16-mer random dsDNA library, 0.1% formaldehyde crosslink after washing; high values mean tight binding
# FLI1 = target: T1, FLI1 (Homo sapiens, UniProt Q01543 1-452); conditions: protein: recombinant; tags: N-terminal GST; dsDNA, one strand shown
# T1 sequence: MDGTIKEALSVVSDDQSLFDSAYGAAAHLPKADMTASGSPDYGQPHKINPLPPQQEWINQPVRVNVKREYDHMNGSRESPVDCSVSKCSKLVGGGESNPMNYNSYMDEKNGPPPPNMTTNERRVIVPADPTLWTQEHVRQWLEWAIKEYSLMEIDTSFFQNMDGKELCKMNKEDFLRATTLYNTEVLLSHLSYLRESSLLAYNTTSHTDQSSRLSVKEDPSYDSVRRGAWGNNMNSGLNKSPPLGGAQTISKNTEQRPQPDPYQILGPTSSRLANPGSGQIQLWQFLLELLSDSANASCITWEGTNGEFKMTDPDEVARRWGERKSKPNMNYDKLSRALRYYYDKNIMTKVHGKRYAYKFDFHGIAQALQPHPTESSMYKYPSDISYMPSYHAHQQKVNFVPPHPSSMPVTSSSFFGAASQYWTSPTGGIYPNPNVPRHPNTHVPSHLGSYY
# How it was run: (§1)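 Pools of DNA-barcoded human transcription factors, expressed in yeast as GST fusions on glutathione beads and combined with a tag-only sample, were incubated with 200 nmole of a 16-mer random double-stranded DNA library. Incubation took 30 min at room temperature in Tris/NaCl/DTT/glycerol buffer and was followed by washing, 0.1% formaldehyde crosslinking, proximity ligation (BsaI/T4 ligase, 1 h, 37 °C), PCR amplification and sequencing on an Illumina NextSeq500. Binding signal is the ratio of a hexamer's read frequency for a factor to its frequency for the tag-only sample.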
# ELK1 = target: T2, ELK1 (Homo sapiens, UniProt P19419 1-428); conditions: protein: recombinant; tags: N-terminal GST; dsDNA, one strand shown
# T2 sequence: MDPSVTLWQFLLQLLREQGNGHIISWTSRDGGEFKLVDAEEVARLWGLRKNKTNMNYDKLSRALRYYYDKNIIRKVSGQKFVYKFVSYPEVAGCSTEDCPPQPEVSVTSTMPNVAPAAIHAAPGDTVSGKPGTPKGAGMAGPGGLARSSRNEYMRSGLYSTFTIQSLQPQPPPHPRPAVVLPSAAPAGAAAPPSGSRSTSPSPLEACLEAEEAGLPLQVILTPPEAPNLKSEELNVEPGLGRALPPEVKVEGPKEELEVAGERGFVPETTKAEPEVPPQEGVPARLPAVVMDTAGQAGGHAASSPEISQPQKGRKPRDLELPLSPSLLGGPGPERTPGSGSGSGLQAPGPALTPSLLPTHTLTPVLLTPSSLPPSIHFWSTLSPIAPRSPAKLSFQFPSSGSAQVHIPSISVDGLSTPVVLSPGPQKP
# How it was run: as §1
# GABPA = target: T3, GABPA (Homo sapiens, UniProt Q06546 1-454); conditions: protein: recombinant; tags: N-terminal GST; dsDNA, one strand shown
# T3 sequence: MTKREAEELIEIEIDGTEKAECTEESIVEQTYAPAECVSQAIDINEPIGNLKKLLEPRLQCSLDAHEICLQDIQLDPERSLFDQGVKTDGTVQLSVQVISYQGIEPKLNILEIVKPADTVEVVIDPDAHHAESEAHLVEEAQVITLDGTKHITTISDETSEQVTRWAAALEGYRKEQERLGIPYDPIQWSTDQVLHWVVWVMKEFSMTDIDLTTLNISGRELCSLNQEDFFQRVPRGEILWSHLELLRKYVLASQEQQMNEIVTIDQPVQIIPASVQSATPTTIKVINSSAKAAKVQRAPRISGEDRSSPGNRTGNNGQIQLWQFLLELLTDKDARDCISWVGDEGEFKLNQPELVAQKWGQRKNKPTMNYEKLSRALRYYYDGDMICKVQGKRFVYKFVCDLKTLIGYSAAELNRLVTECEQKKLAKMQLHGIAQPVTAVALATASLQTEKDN
# How it was run: as §1
# ERG = target: T4, ERG (Homo sapiens, UniProt P11308 1-479); conditions: protein: recombinant; tags: N-terminal GST; dsDNA, one strand shown
# T4 sequence: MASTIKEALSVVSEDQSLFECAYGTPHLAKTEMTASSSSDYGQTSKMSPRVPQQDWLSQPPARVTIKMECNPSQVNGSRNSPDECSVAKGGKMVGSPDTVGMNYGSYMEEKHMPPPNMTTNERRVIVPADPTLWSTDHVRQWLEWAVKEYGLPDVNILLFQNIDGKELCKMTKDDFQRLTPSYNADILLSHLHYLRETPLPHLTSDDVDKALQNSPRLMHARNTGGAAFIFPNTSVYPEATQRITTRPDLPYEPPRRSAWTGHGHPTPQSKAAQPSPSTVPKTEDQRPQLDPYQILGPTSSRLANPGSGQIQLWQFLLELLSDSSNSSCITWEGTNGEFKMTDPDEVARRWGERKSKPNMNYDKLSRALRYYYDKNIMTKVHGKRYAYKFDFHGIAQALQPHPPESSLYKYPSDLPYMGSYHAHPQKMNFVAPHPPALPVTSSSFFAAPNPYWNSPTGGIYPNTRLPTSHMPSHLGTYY
# How it was run: as §1
# ELF1 = ELF1 (Homo sapiens, UniProt P32519 1-619); conditions: protein: recombinant; tags: N-terminal GST; dsDNA, one strand shown
# Sequence of ELF1 (P32519 whole entry): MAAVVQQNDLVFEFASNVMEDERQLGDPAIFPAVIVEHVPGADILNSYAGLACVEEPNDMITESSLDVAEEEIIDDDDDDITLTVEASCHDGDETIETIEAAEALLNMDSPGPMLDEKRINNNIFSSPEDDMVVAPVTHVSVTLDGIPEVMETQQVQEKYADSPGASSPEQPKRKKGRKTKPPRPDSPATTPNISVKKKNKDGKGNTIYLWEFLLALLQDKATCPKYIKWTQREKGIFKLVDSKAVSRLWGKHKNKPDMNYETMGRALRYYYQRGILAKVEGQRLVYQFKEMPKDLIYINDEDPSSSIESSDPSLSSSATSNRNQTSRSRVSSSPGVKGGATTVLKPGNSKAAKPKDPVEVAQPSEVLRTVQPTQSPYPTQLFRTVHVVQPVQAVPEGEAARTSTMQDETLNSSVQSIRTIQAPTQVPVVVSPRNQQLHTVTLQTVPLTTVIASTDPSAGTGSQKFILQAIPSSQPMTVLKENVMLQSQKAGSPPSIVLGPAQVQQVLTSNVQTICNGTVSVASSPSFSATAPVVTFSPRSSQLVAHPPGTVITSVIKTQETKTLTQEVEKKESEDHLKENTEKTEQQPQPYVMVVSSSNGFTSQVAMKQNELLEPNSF
# How it was run: as §1
# EHF = target: T5, EHF (Homo sapiens, UniProt Q9NZC4 1-300); conditions: protein: recombinant; tags: N-terminal GST; dsDNA, one strand shown
# T5 sequence: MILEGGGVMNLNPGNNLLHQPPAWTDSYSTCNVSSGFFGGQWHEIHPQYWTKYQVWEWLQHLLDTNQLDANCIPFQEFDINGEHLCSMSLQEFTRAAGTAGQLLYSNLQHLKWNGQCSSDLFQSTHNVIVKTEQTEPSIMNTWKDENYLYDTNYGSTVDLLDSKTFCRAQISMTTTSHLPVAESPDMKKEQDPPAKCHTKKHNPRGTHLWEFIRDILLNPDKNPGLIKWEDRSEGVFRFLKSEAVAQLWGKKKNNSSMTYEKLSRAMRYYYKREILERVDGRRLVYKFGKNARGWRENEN
# How it was run: as §1
# SPI1 = SPI1 (Homo sapiens, UniProt P17947 1-270); conditions: protein: recombinant; tags: N-terminal GST; dsDNA, one strand shown
# How it was run: as §1
# SPIB = SPIB (Homo sapiens, UniProt Q01892 1-262); conditions: protein: recombinant; tags: N-terminal GST; dsDNA, one strand shown
# Sequence of SPIB (Q01892 whole entry): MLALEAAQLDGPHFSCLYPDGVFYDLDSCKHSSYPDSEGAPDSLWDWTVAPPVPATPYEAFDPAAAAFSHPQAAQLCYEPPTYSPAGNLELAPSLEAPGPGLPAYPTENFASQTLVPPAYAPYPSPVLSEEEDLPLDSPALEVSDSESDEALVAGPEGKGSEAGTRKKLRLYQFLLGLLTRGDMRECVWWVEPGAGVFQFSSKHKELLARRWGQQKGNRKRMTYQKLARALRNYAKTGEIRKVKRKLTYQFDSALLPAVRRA
# How it was run: as §1
# ELK3 = target: T6, ELK3 (Homo sapiens, UniProt P41970 1-407); conditions: protein: recombinant; tags: N-terminal GST; dsDNA, one strand shown
# T6 sequence: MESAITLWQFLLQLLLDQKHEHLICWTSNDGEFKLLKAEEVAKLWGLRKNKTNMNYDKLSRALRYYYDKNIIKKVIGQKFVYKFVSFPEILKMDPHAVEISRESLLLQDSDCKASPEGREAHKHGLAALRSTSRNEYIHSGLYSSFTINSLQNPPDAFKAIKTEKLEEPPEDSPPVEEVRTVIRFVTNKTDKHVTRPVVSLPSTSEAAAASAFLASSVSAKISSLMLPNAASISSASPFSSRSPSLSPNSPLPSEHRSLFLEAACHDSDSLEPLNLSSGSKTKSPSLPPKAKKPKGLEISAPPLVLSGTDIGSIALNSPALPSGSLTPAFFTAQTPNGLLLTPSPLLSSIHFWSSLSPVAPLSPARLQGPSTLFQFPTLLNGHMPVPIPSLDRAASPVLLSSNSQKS
# How it was run: as §1
# FEV = target: T7, FEV (Homo sapiens, UniProt Q99581 1-238); conditions: protein: recombinant; tags: N-terminal GST; dsDNA, one strand shown
# T7 sequence: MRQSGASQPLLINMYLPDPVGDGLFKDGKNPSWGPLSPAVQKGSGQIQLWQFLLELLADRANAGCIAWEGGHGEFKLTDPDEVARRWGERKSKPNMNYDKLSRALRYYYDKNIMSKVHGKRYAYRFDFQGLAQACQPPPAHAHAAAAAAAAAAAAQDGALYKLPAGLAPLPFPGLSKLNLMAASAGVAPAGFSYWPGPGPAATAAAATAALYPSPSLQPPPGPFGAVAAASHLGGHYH
# How it was run: as §1
# ETV5 = ETV5 (Homo sapiens, UniProt P41161 1-510); conditions: protein: recombinant; tags: N-terminal GST; dsDNA, one strand shown
# Sequence of ETV5 (P41161 whole entry): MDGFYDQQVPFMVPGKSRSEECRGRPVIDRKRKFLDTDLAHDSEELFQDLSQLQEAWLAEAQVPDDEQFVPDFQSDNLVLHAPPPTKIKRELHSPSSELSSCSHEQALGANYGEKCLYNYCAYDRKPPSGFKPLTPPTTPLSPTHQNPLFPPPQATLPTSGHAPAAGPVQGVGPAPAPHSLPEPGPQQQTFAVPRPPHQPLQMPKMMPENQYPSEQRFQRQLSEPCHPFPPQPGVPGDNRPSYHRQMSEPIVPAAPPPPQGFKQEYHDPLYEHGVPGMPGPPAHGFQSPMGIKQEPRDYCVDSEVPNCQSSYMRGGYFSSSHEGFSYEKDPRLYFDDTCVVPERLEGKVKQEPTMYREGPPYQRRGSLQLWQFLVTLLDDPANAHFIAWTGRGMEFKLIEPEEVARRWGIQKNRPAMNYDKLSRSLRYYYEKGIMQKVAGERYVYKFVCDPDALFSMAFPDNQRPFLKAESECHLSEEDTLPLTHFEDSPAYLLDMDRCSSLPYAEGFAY
# How it was run: as §1
# HSF1 = HSF1 (Homo sapiens, UniProt Q00613 1-529); conditions: protein: recombinant; tags: N-terminal GST; chain copies: 3; dsDNA, one strand shown
# Sequence of HSF1 (Q00613 whole entry): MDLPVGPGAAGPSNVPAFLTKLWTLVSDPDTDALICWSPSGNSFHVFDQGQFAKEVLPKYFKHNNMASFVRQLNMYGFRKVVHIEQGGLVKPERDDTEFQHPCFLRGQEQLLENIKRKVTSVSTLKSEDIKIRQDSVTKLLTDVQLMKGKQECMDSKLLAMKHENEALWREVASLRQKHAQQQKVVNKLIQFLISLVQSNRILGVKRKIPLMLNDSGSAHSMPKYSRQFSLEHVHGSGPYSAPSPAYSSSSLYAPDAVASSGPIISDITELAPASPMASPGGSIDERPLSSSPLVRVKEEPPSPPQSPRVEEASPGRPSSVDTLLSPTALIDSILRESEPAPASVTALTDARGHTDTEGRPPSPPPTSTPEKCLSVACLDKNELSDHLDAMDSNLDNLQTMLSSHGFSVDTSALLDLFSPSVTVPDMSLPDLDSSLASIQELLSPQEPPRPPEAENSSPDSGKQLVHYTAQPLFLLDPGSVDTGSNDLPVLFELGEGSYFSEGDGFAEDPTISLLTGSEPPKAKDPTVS
# How it was run: as §1
# SPIC = target: T8, SPIC (Homo sapiens, UniProt Q8N5J4 1-248); conditions: protein: recombinant; tags: N-terminal GST; dsDNA, one strand shown
# T8 sequence: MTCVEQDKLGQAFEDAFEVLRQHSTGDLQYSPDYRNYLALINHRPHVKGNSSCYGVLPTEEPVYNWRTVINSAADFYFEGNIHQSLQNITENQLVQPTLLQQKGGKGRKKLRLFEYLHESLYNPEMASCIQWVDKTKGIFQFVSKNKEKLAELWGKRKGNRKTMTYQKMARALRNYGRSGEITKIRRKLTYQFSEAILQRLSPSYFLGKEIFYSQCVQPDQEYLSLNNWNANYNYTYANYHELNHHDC
# How it was run: as §1
# ELF4 = ELF4 (Homo sapiens, UniProt Q99607 1-663); conditions: protein: recombinant; tags: N-terminal GST; dsDNA, one strand shown
# Sequence of ELF4 (Q99607 whole entry): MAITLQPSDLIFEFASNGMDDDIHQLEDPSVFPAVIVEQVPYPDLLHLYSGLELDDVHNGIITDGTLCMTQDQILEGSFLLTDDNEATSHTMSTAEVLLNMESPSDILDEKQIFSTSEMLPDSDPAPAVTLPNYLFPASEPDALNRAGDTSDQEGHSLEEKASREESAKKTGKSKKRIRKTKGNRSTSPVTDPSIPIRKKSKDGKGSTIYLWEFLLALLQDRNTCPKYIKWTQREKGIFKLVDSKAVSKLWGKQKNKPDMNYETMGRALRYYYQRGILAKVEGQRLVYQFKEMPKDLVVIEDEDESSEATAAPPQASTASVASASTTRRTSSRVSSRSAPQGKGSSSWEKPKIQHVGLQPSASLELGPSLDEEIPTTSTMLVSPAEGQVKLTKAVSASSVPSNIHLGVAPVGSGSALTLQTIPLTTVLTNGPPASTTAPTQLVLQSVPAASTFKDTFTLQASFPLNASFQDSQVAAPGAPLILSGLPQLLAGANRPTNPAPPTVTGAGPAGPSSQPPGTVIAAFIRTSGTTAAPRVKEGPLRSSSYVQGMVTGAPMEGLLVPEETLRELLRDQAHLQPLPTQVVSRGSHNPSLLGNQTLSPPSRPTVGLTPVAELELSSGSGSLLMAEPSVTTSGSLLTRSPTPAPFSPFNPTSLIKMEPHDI
# How it was run: as §1
# ELK4 = target: T9, ELK4 (Homo sapiens, UniProt P28324-2 1-405); conditions: protein: recombinant; tags: N-terminal GST; dsDNA, one strand shown
# T9 sequence: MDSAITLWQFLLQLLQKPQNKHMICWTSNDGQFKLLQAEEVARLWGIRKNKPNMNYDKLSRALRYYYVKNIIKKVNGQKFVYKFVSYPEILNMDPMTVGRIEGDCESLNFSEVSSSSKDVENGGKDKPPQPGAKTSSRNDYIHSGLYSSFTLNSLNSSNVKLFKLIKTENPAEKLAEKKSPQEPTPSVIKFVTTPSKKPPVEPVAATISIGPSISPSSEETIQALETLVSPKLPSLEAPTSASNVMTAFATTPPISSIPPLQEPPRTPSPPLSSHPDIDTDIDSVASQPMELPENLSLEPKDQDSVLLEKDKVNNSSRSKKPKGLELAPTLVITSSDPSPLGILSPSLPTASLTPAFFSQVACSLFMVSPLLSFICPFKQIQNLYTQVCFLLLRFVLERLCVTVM
# How it was run: as §1
# ETV2 = target: T10, ETV2 (Homo sapiens, UniProt O00321 1-342); conditions: protein: recombinant; tags: N-terminal GST; dsDNA, one strand shown
# T10 sequence: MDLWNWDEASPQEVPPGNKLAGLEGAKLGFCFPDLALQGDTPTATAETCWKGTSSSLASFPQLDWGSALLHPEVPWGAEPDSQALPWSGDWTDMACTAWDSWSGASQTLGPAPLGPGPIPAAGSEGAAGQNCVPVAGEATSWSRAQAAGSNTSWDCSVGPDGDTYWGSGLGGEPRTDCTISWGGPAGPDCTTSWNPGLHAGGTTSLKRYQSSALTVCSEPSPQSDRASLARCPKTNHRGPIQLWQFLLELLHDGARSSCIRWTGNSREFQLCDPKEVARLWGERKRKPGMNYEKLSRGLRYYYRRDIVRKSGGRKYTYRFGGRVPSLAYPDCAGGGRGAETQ
# How it was run: as §1
# ELF3 = target: T11, ELF3 (Homo sapiens, UniProt P78545 1-371); conditions: protein: recombinant; tags: N-terminal GST; dsDNA, one strand shown
# T11 sequence: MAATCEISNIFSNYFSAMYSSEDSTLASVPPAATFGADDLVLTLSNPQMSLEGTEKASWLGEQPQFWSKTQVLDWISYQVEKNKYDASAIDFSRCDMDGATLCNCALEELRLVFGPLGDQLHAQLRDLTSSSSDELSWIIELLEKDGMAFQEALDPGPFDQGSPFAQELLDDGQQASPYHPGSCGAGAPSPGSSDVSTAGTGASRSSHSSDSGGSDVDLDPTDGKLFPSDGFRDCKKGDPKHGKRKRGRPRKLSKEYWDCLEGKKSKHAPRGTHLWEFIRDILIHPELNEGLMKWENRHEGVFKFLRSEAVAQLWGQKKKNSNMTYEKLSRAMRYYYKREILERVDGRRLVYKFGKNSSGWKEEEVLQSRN
# How it was run: as §1
# CRX = CRX (Homo sapiens, UniProt O43186 1-299); conditions: protein: recombinant; tags: N-terminal GST; dsDNA, one strand shown
# Sequence of CRX (O43186 whole entry): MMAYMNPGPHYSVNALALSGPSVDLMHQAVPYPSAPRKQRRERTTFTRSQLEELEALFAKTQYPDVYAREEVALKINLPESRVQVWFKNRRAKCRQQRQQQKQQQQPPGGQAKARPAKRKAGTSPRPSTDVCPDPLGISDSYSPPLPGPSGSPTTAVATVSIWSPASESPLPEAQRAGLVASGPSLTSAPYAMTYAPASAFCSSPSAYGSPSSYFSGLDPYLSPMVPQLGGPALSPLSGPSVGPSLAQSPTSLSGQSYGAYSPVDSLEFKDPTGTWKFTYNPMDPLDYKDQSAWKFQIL
# How it was run: as §1
# ETV1 = ETV1 (Homo sapiens, UniProt P50549 1-477); conditions: protein: recombinant; tags: N-terminal GST; dsDNA, one strand shown
# Sequence of ETV1 (P50549 whole entry): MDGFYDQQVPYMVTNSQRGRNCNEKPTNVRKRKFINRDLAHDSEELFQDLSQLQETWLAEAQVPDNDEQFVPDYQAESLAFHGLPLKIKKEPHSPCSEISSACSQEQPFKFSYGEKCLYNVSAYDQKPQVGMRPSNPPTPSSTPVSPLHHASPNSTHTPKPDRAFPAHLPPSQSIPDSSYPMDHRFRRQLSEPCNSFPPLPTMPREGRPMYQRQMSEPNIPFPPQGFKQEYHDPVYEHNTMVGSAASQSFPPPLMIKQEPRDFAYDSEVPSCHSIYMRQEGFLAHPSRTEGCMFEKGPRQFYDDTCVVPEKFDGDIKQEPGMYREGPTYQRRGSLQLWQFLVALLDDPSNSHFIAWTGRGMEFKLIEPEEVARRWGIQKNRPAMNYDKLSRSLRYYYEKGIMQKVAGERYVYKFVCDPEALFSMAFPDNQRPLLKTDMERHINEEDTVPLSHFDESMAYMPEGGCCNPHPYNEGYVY
# How it was run: as §1
sequence,measurement,setting,value
TATAGA,binding signal,FLI1,"1.02 fold enrichment (6-mer frequency, TF over GST control)"
same,binding signal,ELK1,"1.07 fold enrichment (6-mer frequency, TF over GST control)"
same,binding signal,GABPA,"1.12 fold enrichment (6-mer frequency, TF over GST control)"
same,binding signal,ERG,"1 fold enrichment (6-mer frequency, TF over GST control)"
same,binding signal,ELF1,"1.13 fold enrichment (6-mer frequency, TF over GST control)"
same,binding signal,EHF,"1.07 fold enrichment (6-mer frequency, TF over GST control)"
same,binding signal,SPI1,"1.13 fold enrichment (6-mer frequency, TF over GST control)"
same,binding signal,SPIB,"1.07 fold enrichment (6-mer frequency, TF over GST control)"
same,binding signal,ELK3,"1.14 fold enrichment (6-mer frequency, TF over GST control)"
same,binding signal,FEV,"1.04 fold enrichment (6-mer frequency, TF over GST control)"
same,binding signal,ETV5,"1.08 fold enrichment (6-mer frequency, TF over GST control)"
same,binding signal,HSF1,"1.52 fold enrichment (6-mer frequency, TF over GST control)"
same,binding signal,SPIC,"1.04 fold enrichment (6-mer frequency, TF over GST control)"
same,binding signal,ELF4,"1.09 fold enrichment (6-mer frequency, TF over GST control)"
same,binding signal,ELK4,"1 fold enrichment (6-mer frequency, TF over GST control)"
same,binding signal,ETV2,"1.08 fold enrichment (6-mer frequency, TF over GST control)"
same,binding signal,ELF3,"1.17 fold enrichment (6-mer frequency, TF over GST control)"
same,binding signal,CRX,"1.45 fold enrichment (6-mer frequency, TF over GST control)"
same,binding signal,ETV1,"1.13 fold enrichment (6-mer frequency, TF over GST control)"
